A short description of test [1]: AP1 Signaling Pathway (AID 357; active means well fitted curve in either direction with a large enough effect, not every such curve was filed as active;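 further: ME-180 reporter cells stimulated with EGF at its EC50 level; on the % scale 0 is the no-effect control and ±100 the full control effect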). The essentials:
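In this screen, ME-180 cells in Opti-MEM with 0.5% dialyzed FBS received EC50 EGF and compound titrations for 5 h. AP-1 reporter beta-lactamase was detected via CCF4 ratio, giving AC50 for positive and negative modulators.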

For test [2], the target named is Cytochrome P450 1A2 (Homo sapiens) (UniProt P05177). In words: p450-cyp1a2 (AID 410; calls by dose curve;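 further: -100% = full effect of reference inhibitor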). In a few lines: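 20nM CYP1A2, 100uM Luciferin-ME (=Km), 100mM KPO4; cpd 10 min RT; +NADPH regen, 60 min RT; stop/detect 20 min; luminescence. Normalized to furafylline 57 uM = full inhibition.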
The nature of test [3]: NFAT Signaling Pathway (AID 444; active means well fitted curve in either direction with a large enough effect, not every such curve was filed as active;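 further: carbachol stimulus at about its EC50 of 1 µM final; on the % scale 0 is the no-effect control and ±100 the full control effect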). The settings on record: Jurkat NFAT-bla M1, carbachol, beta-lactamase ratio, 5 h; at 17.2 µM (top of the series) unless noted. The essentials:
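Jurkat cells with NFAT-driven β-lactamase reporter and co-expressed M1 receptor, stimulated with carbachol (final 1 uM, ~EC50), compound titration, 5 h at 37 °C. CCF4 loaded 1 h at RT; 460/530 nm ratio gave %activity and AC50.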

Test [4] can be described thus: Stat Signaling Pathway (AID 446; active means well fitted curve in either direction with a large enough effect, not every such curve was filed as active;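 further: ME-180 cervical cancer cells given 40 pM IL-6 alongside compound; SIE-controlled beta-lactamase reporter measured as 460/530 nm FRET emission ratio; on the % scale 0 is the no-effect control and ±100 the full control effect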). The essentials:
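Compound effects on IL-6-induced STAT reporter activity were measured in ME-180 cells. After overnight culture, cells were co-treated with 40 pM IL-6 for 5 hrs before beta-lactamase substrate loading at room temperature.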

Test [5] deals with Mitogen-activated protein kinase 10 (Mus musculus) (UniProt Q61831). Nature of the test: JNK3 AlphaScreen Assay (AID 530; active means well fitted curve in either direction with a large enough effect, not every such curve was filed as active;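 further: kinase came from lysate of stimulated human HepG2 cells; signal reports phosphorylation of biotinylated GST-cJun 1-79 at Ser73 with 10 µM ATP; on the % scale 0 is the no-effect control and ±100 the full control effect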). The essentials:
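HepG2 lysate (IL-1b/TNFa pre-activated) + biotin-GST-cJun 1-79 + anti-pSer73 cJun; cpd titration, 15 min RT; ATP 10 uM start; Tris pH 7.6, MgCl2, DTT, vanadate; beads in EDTA buffer; AlphaScreen.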

In test [6] the target is 3',5'-cyclic-AMP phosphodiesterase 4B (Homo sapiens) (UniProt Q07343). In words: qHTS Assay for Inhibitors of PDE-IV (AID 607; active means well fitted activation curve with a large enough effect in the main read-out, with a control signal flat, not every such curve was filed as active; further: % of control where 0% means no effect). The essentials:
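ACTOne HEK293 cells carry a modified cAMP-gated CNG channel and express endogenous PDE4; plated 1000 cells/well, compounds up to 22.9 uM final. Membrane-potential dye fluorescence (ex 535/em 590) was read; parental cells received 10 uM forskolin + 100 uM RO 20-1724.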

Test [7] is described as follows: qHTS Assay for Lipid Storage Modulators (AID 1519; calls by dose curve). The following applies: Drosophila S3 cells, BODIPY lipid droplet/cell ratio, laser cytometry, cells loaded with oleic acid; for activity change, negative = inhibition: at 25.7 µM (top of the series). In a few lines:
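Cells seeded at 5,000 per well were treated with compounds over a concentration series and loaded with oleic acid (400 uM, as added). Lipid droplet fluorescence (488 nm excitation, 500-530 nm channel) was read by laser-scanning cytometry and normalized to 20 uM Triacsin C.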

The target of test [8] is Ubiquitin carboxyl-terminal hydrolase 1 (Homo sapiens) (UniProt O94782). In words: Inhibitors of USP1/UAF1: Pilot qHTS (AID 504865).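 Further: rhodamine fluorescence freed from ubiquitin-rhodamine substrate followed over time; top concentration of the series differs between compounds; on the % scale 0 is the no-effect control and ±100 the full control effect; nearly all actives have a fitted effect of over 35% in size.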 The essentials: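 Kinetic fluorescence assay: 1nM USP1/UAF1, 15 min compound preincubation, then 150nM Ub-Rho; 480/540 nm.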
A short description of test [9]: S16 Schwann cell PMP22 intronic element firefly luciferase assay (AID 624032). Further: nearly all actives have a fitted effect of over 30% in size. Further: potency means the concentration at half of the fitted maximal effect.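 On activity change, negative = inhibition: plate controls were DMSO for no effect and PTC124 positive control mean for full effect.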 The essentials:
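Rat S16 Schwann cells stably carrying firefly luciferase driven by a PMP22 intronic element, in 10% FBS, treated 24 h at 37 C. ONE-Glo luminescence normalized to PTC124 control and DMSO (0%); curves classed by r2, magnitude and activity.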

Test [10] in a line: qHTS profiling for inhibitors of Plasmodium falciparum proliferation (AID 504749). Further: potency means the concentration at half of the fitted maximal effect.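 On activity, negative = inhibition: 0% = DMSO vehicle and full inhibition = artemisinin control.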 On all read-outs here: nearly all actives have a fitted effect of over 60% in size. The following applies: P. falciparum in erythrocytes, SYBR Green DNA, 72 h; for activity, negative = inhibition: at 12.8 µM (top of the series). The essentials:
(§1)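 SYBR Green fluorescence (ex 485 nm, em 535 nm) reports parasite DNA after 72 h compound exposure of infected red cells at 0.3% parasitemia, 2.5% hematocrit; signal normalized to 0.29 uM artemisinin and vehicle wells.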

Another test deals with 3D7. The test is described as above. The following applies: P. falciparum in erythrocytes, SYBR Green DNA, 72 h; series mostly up to 12.8 µM. In a few lines:
as §1

For the next test, the system named is AS120. The description is as above. The settings on record: P. falciparum in erythrocytes, SYBR Green DNA, 72 h; series mostly up to 12.8 µM. In a few lines:
as §1

A further test has as its system ATS189. Described as above. The following applies: P. falciparum in erythrocytes, SYBR Green DNA, 72 h; series mostly up to 12.8 µM. In a few lines: as §1
The next test relates to CP217. The description is as above. The following applies: P. falciparum in erythrocytes, SYBR Green DNA, 72 h; series mostly up to 12.8 µM. The essentials:
as §1

For the next test, the system named is CP247. The test is described as above. The following applies: P. falciparum in erythrocytes, SYBR Green DNA, 72 h; series mostly up to 12.8 µM. The essentials: as §1
In the next test the test system is CP250. The test is described as above. The settings on record: P. falciparum in erythrocytes, SYBR Green DNA, 72 h; series mostly up to 12.8 µM. The essentials:
as §1

A further test relates to SC27B. The description is as above. The following applies: P. falciparum in erythrocytes, SYBR Green DNA, 72 h; series mostly up to 12.8 µM. In a few lines: as §1
A short description of test [11]: S16 Schwann cell viability assay (CellTiter-Glo assay) (AID 624031).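 Further: cellular ATP luminescence as a viability measure; plate controls were DMSO-treated cells for no effect and cell-free wells for full effect; nearly all actives have a fitted effect of over 70% in size.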 In a few lines: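 Luminescent ATP read-out (CellTiter-Glo) after 24 h compound exposure of native S16 rat Schwann cells at 37 °C. Signals were normalized between cell-free wells and DMSO-treated cells, set as 0% activity.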
Setting [12] is: measured here: cell count channel max response.
[13] abbreviates: measured here: lipid channel max response.

The structures appear in SMILES notation. Records with an inconclusive call do not appear. The source made the active and inactive calls. Unless noted, the call rests on the fitted dose curve; in most records, active means well fitted curve in the direction sought with a large enough effect; inconclusive means small, poorly fitted or top-dose-only effect, or another doubt; inactive means no such curve, though single readings can be large; an effect the other way counts as inactive or inconclusive.

Here are results for 7 compounds from PubChem BioAssay (NCATS).

Sequence of Ubiquitin carboxyl-terminal hydrolase 1 (Homo sapiens) (O94782 whole entry, looked up): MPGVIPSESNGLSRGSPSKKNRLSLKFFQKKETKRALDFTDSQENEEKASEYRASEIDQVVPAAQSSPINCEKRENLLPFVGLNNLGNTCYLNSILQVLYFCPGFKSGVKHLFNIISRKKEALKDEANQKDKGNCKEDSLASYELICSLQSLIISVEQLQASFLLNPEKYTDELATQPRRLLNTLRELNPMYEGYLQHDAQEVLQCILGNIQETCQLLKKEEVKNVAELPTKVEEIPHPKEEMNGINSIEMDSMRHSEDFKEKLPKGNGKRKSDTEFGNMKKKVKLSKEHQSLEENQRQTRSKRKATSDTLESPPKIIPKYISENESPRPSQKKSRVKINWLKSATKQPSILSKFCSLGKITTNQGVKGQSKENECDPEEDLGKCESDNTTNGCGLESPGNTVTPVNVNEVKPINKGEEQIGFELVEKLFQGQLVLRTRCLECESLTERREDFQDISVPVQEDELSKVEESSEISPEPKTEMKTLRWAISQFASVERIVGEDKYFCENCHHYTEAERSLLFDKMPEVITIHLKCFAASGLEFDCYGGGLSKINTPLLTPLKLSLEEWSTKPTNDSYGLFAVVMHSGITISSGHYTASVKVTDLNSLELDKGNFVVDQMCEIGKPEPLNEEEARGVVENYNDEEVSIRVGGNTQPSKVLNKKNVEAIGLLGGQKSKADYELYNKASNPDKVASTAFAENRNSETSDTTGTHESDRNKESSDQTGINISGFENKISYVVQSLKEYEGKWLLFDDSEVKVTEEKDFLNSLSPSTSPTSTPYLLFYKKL
Sequence of Cytochrome P450 1A2 (Homo sapiens) (P05177 whole entry, looked up): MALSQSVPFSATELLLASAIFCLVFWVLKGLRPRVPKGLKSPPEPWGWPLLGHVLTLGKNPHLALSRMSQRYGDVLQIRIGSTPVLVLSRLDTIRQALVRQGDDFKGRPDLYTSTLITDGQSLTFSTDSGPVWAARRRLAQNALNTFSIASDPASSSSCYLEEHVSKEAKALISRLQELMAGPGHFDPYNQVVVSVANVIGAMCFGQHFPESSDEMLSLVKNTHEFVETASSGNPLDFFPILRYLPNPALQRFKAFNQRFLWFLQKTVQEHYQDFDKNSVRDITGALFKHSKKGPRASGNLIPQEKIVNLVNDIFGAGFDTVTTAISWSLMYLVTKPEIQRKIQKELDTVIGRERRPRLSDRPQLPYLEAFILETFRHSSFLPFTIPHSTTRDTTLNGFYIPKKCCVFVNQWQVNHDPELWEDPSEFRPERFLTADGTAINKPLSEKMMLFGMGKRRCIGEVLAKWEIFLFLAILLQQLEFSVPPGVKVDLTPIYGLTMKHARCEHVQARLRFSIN
Sequence of 3',5'-cyclic-AMP phosphodiesterase 4B (Homo sapiens) (Q07343 whole entry, looked up): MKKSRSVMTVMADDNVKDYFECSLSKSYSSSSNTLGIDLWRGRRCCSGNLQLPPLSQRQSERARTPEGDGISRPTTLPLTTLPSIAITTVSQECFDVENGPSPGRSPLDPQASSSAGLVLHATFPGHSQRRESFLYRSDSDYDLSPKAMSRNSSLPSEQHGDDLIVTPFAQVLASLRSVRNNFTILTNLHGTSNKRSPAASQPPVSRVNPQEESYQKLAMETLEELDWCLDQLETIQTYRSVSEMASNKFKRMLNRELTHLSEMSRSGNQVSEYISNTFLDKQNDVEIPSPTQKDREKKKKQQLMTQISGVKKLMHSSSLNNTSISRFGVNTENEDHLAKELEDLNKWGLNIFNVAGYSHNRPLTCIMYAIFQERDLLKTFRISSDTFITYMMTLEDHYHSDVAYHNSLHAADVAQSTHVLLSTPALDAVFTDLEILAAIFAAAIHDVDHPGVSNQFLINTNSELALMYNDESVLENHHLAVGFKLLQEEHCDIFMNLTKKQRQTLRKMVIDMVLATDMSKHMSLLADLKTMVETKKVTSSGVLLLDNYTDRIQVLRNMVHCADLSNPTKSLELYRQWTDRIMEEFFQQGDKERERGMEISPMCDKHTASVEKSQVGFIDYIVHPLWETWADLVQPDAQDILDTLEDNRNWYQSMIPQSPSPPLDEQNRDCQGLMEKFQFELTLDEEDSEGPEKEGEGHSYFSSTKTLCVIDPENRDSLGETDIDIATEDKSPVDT

For the compound `CC(=O)OCC(=O)[C@@]1(O)CC[C@@H]2[C@H]3CCC4=CC(=O)CC[C@]4(C)[C@]3(F)[C@@H](O)C[C@@]21C`, the compound was called inactive in test [1], in test [4] and in test [6]. Also, the Potency result in test [2], in test [5] and in test [8] was “inactive” in each case. The values for the activity change, negative = inhibition in test [3] and in test [7] were -9.54% (inactive) and 0.165% (inactive), respectively. Also, the max response was determined as 9.04% in test [7] (setting [12]) and 9.02% in test [7] (setting [13]).
In the case of `C[C@@H]1Cc2ccccc2N1NC(=O)c1ccc(Cl)c(S(N)=O)c1` (stereo partly specified), the call in [1], in test [4] and in test [6] was inactive. The Potency entry (in test [2]; in test [5]; in test [8]; in the test on 3D7; in the test with AS120; in the test with ATS189) was “inactive” each time. Moreover, the Potency entry with CP217, with CP247, in the test with CP250 and with SC27B was “inactive” each time. Further, the figures for the activity change, negative = inhibition in [3] and in test [7] were 6.1% (inactive) and -0.666% (inactive), respectively. The max response in test [7] (setting [12]) worked out at 8.03%; in [7] (setting [13]), 7.13%. For the same compound, the Potency in test [9] was 3.46 µM (active). The activity, negative = inhibition was 15.9% (inactive) in [10] (parasite line A) and 17.7% (inactive) in [10] (parasite line B).
`Nc1ccn([C@@H]2CC[C@H](CO)O2)c(=O)n1`: the compound was classed as inactive in [1], in test [4] and in test [6]. In addition, the Potency entry in [2] and in test [5] was “inactive” throughout. In addition, the activity change, negative = inhibition was -7.49% (inactive) in test [3] and -3.47% (inactive) in [7]. For the same compound, the max response in test [7] (setting [12]) is -4.3%; in [7] (setting [13]) it was -6.51%.
As to `CCC(=O)O[C@@]1(C(=O)SCF)[C@@H](C)C[C@H]2[C@@H]3C[C@@H](F)C4=CC(=O)C=C[C@@]4(C)[C@]3(F)[C@@H](O)C[C@]21C`, the result in test [1], in test [4], in test [6] and in test [11] was inactive. For the same compound, the Potency entry (in test [2]; in [5]; in test [9]; in the test with CP247; in the test with CP250; in the test on SC27B) was “inactive” each time. Besides, the activity change, negative = inhibition in [3] was -22.7% (inactive); in test [7] it was 1.23% (inactive). The max response in test [7] (setting [12]) was -7.35%; in test [7] (setting [13]), -5.95%.
With `C[C@@]12CC[C@H]3[C@@H](CCC4=CC(=O)CC[C@]43C)[C@H]1CC[C@H]2C(=O)CO`, the call in test [1], in test [4], in test [6] and in [11] was inactive. The Potency entry (in test [2]; in test [5]; in test [9]; in the test with 3D7; in the test with ATS189; in the test on CP217) was “inactive” in each case. The Potency result with CP250 and in the test with SC27B was “inactive” in each case. In addition, the figures for the activity change, negative = inhibition in test [3] and in test [7] were -6.24% (inactive) and -5.79% (inactive), respectively. The values for the max response in test [7] (setting [12]) and in test [7] (setting [13]) were -3.01% and -9.53%, respectively. For the same compound, the activity, negative = inhibition in test [10] (parasite line B) is 3.27% (inactive). Moreover, the Potency in test [10] (parasite line A) is 4.47 µM (active).
For the compound `CCN1CCN(C(=O)N[C@H](C(=O)N[C@@H]2C(=O)N3[C@@H]2SC(C)(C)[C@@H]3C(=O)O)c2ccccc2)C(=O)C1=O`, the call in [1], in test [4] and in test [6] was inactive. In addition, the Potency entry in [2], in test [5] and in test [8] was “inactive” each time. Further, the activity change, negative = inhibition in test [3] was -2.87% (inactive); in test [7], 0.264% (inactive). The max response in test [7] (setting [12]) is -7.94%; in [7] (setting [13]) it was -7.68%.
Turning to `CC[C@@H]1OC(=O)[C@H](C)[C@H](O[C@@H]2C[C@](C)(OC)[C@H](O)[C@H](C)O2)[C@H](C)[C@H](O[C@@H]2O[C@@H](C)C[C@@H](N(C)C)[C@@H]2O)[C@](C)(O)C[C@H](C)[C@@H]2N[C@H](COCCOC)O[C@H]([C@@H]2C)[C@]1(C)O`, the call in [1], in test [4] and in [6] was inactive. In addition, the Potency result in test [2], in test [5] and in test [8] was “inactive” each time. The activity change, negative = inhibition was -16.7% (inactive) in test [3] and -3.92% (inactive) in test [7]. Further, the figures for the max response in test [7] (setting [12]) and in test [7] (setting [13]) were -8.33% and -9.89%, respectively.
